# Most compounds without a hit are left out; they make up all but 1.6% or so of the library.
# PLK1 kinase inh: PLK1 (human) kinase inhibition; actives 0.53% (n = 97,000); recombinant PLK1 kinase, TR-FRET peptide phosphorylation; inhibition, % at 10 µM;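 active means inhibition of 50% or more in the single-concentration screen; inactive means inhibition below 50%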;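 further: 0% = DMSO max control and 100% = H-89 dihydrochloride min control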
# Plk1 PBD FP: inhibitors of human Plk1 polo box domain binding; P53350; Plk1 PBD phosphopeptide binding, fluorescence polarization; inhibition, %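 (tested at about 20 µM)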; actives 0.13% (n = 97,000); AID 693; in the data active means inhibition above about 34%, passing the limit was not always enough
# Pyk2 oligo antag: Pyk2 (human) oligomerization antagonism; Q14289; Q293 cells, Pyk2 FERM NanoBiT luminescence; active compounds read low; z-score (the deposit names both 25 µM and 10 µM); actives 0.83% (n = 99,000);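 active means Z-score of -3 or lower, scaled per plate to the spread of control and sample wells; inactive means z-score above -3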;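 further: negative z-score means lost luminescence so less FERM oligomerization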
# sEH act: soluble epoxide hydrolase (human) activation | activation, % at 2 µM | purified human sEH enzymatic activity, activator screen | P34913 | AID 717 | actives 0.04% (n = 91,000); in the data active means activation above about 37%
# sEH inhibitor: soluble epoxide hydrolase (human) inhibition; inhibition, % at 2 µM; actives 0.34% (n = 91,000); P34913; recombinant human sEH enzymatic activity assay; in the data active means inhibition above about 80%
# Numbers without * were called inactive; · = not tested or not shown.
SMILES,PLK1 kinase inh,Plk1 PBD FP,Pyk2 oligo antag,sEH act,sEH inhibitor
Cc1ccc(S(=O)(=O)N2CCCN(S(=O)(=O)c3ccc4c(c3)OCCO4)CC2)cc1,-10.7,25.4,-3.01*,-5.2,6.2
CCCCCCCOc1ccc(OC(=O)c2ccncc2)cc1,-36.6,-4.5,-0.45,-1.6,3.0
COc1ccc(C(c2nnnn2Cc2cccs2)N2CCN(c3ccc(F)cc3)CC2)cc1OC (stereo unspecified),-6.3,-39.6,-3.3*,-5.1,3.1
COC(=O)c1ccccc1NC(=O)c1cnn2c(C(F)F)cc(C3CC3)nc12,-13.4,-1.1,-3.62*,18.8,-25.4
O=C(Nc1ccccc1)c1sc2cc(C(F)(F)F)cnc2c1-c1cccs1,-9.2,-6.6,0.13,8.6,-5.7
CSc1nc2ccc(Cl)cc2[nH]1,-12.6,-0.3,-0.84,1.4,-0.3
Cc1cc(C)n(-c2nc(Nc3ccccc3C)nc(-n3nc(C)cc3C)n2)n1,0.0,-0.1,·,-9.1,10.7
O=C(Nc1ccccc1)c1cc(Cl)nc2ccccc12,·,·,0.89,·,·
O=S(=O)(NCCSc1nnc(-c2ccco2)n1-c1ccccc1)c1ccccc1,-3.2,-4.5,-1.39,-14.0,13.9
COc1ccc(-c2nc(CS(=O)CC(=O)NC3CCCc4ccccc43)c(C)o2)cc1OC (stereo unspecified),69.0*,13.9,·,·,·
CCn1c(SCc2nc3sc(C(=O)O)c(C)c3c(=O)[nH]2)nc2ccccc21,56.2*,-45.0,1.23,6.5,-4.9
CCC(C)(C(=O)NC1CCCC1)N(C(=O)CC1NC(=O)NC1=O)c1ccc(C)cc1 (stereo unspecified),-5.3,0.7,1.56,5.6,-5.1
Cc1ccc(-c2nc(CS(=O)CC(=O)NC3CCC(C)CC3)c(C)o2)cc1 (stereo unspecified),64.7*,13.7,·,·,·
CC1(C)Cc2c(c(-c3ccco3)nc3n[nH]c(N)c23)CO1,52.3*,-10.5,0.81,-4.0,5.1
O=C(Nc1c(C(=O)O)oc2ccc(Br)cc12)c1ccccc1,50.6*,0.7,·,·,·
CC(C)CN1C(=O)c2ccc(C(=O)NCc3ccc4c(c3)OCO4)cc2C1=O,6.1,14.4,-0.37,-81.7,81.4*
O=S(=O)(Cc1ccccc1)N1CCN(C/C=C/c2ccccc2)CC1,-14.1,3.3,0.71,2.5,0.1
COc1cccc(OC)c1-c1nn2c(-c3cc(-c4ccccc4)n[nH]3)nnc2s1,-12.4,3.2,-3.1*,-0.4,-0.1
CCN(CC)S(=O)(=O)c1ccc(N2CCN(S(=O)(=O)c3ccc4c(c3)OCCO4)CC2)nc1,-29.1,-9.2,-0.89,-4.5,5.8
Cc1cc(Cl)c(S(=O)(=O)N2CCSCC2)cc1OCC(=O)NC1CCCCC1,-8.4,-10.3,-3.68*,6.5,-4.5
NC(=O)C1CCN(C(=O)Nc2ccccc2)CC1,-9.3,-16.6,-0.6,-5.3,10.1
NC(=O)c1sc2cc(C(F)(F)F)cnc2c1-c1cccs1,56.9*,7.5,-0.91,8.1,-8.0
CCC(C)NS(=O)(=O)c1ccc(OC)c(Cl)c1Cl (stereo unspecified),-6.3,-13.7,0.39,3.7,-2.2
Cc1nn(-c2ccccc2)c(C)c1C(=O)OCC(=O)NC(=O)NC1CCCC1,-13.3,0.4,-3.39*,3.2,-2.0
O=S(=O)(c1ccc2c(c1)OCCO2)N1CCC(O)(c2ccc(Cl)cc2)CC1,-8.8,3.2,-3.2*,2.5,-4.7
SMILES,PLK1 kinase inh,Plk1 PBD FP,Pyk2 oligo antag,sEH act,sEH inhibitor
C=CCSc1nnc(NC(=O)CSc2nc3ccccc3o2)s1,-9.6,22.5,1.66,8.8,-3.5
CCCn1c(C)cc(=O)c2cc(NC(=O)c3cnccn3)ccc21,-3.7,4.7,-0.21,·,·
N#Cc1c(N)nc(SCc2ccccn2)c(C#N)c1-c1cccs1,-183.4,-2.9,-3.81*,-4.6,7.2
CC1CN(S(=O)(=O)c2ccccc2)CC(C)O1 (stereo unspecified),-9.9,-7.7,-0.34,7.8,-5.0
O=C(Cc1cccs1)N(Cc1cccs1)C1(C(=O)NC2CCCCC2)CCCCC1,-5.2,-6.9,-4.52*,-6.1,9.0
CC1(C)NC(C)(C)C(O)(C(N)=O)C1=O (stereo unspecified),-11.0,5.1,0.23,7.1,-9.2

# Source: PubChem BioAssay (several laboratories)
